TcdB inh – inhibitors of Clostridioides difficile toxin B glycohydrolase; AID 652162; P18177; TcdB glycohydrolase enzymatic assay, plate reader; 350,000 tested, 0.24% active; inhibition, % at 9.99 µM; in the data active = inhibition above about 10%
GDH-TPI counter-1 – inhibits GDH-TPI coupling enzymes, artifact for Mtb FBA screen; GDH-TPI coupled enzyme counterscreen, NADH absorbance; inhibition, % at 4.8 µM; 360,000 tested, 1.2% active; AID 588335; in the data active = inhibition above about 30%;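 note: 0% = DMSO wells and 100% = wells lacking the enzyme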
PrPC TRFRET – reduces human prion protein on the cell surface; cell surface PrPC, TR-FRET read-out; P04156; AID 720596; 370,000 tested, 0.43% active; inhibition, % at 13.8 µM; in the data active = inhibition above about 24%; note: 0% = median of the test wells and 100% = reference compound wells
Y pestis TopoI – inhibitors of Yersinia pestis topoisomerase I. Y. pestis Topo-I cleavage product accumulation, plate reader. activity, % at 10 µM. 360,000 tested, 0.064% active. AID 504884; in the data active = activity above about 50%, passing the limit was not always enough
Mtb FBA inh – Mtb fructose-bisphosphate aldolase inhibition; P9WQA3; purified M. tuberculosis FBA, fluorescence read-out; inhibition, % at 1 µM; 360,000 tested, 2.3% active;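 note: 0% = vehicle and 100% = reference inhibitor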
Target sequence (P9WQA3 whole entry, looked up): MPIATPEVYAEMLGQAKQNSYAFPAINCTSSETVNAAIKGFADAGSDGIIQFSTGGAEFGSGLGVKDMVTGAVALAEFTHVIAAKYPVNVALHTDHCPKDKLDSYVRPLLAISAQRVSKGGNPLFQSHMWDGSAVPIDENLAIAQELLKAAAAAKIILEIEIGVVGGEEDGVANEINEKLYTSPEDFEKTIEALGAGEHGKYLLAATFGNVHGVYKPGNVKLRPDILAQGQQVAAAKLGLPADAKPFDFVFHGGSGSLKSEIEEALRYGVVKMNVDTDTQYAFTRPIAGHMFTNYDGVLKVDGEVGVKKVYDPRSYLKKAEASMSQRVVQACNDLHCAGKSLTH
Mtb FBA confirm – confirmation of M. tuberculosis fructose-bisphosphate aldolase inhibitors; shares compounds with Mtb FBA inh; purified M. tuberculosis FBA, fluorescence read-out; inhibition, % at 1 µM; 5,600 tested, 78% active; AID 651616;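 note: 0% = vehicle wells and 100% = reference inhibitor wells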
GDH-TPI counter-2 – GDH-TPI inhibition counter-screen for FBA inhibitors; shares compounds with Mtb FBA inh; GDH-TPI coupled enzyme counterscreen, fluorescence; 5,600 tested, 81% active; inhibition, % at 1 µM; in the data active = inhibition above about 10%
* = called active by the depositor; x = no result given; + = active, no number. Hits are enriched below; roughly 3.2% of the tested compounds scored in any of these assays. Cut-off read from the data, not from the text of the source, unless noted: active = inhibition above about 27%; inactive = the rest.

SMILES | TcdB inh | GDH-TPI counter-1 | PrPC TRFRET | Y pestis TopoI | Mtb FBA inh | Mtb FBA confirm | GDH-TPI counter-2
C[C@H](NC(=O)c1cc2cc(Cl)ccc2n1C)C(=O)N1CCC(C(=O)O)CC1 | 1 | 5 | 0 | 4 | 3 | x | x
C[C@@H]1CN([C@H](C)CO)C(=O)c2cccc(NC(=O)C3CCOCC3)c2O[C@@H]1CN(C)Cc1ccc(C(=O)O)cc1 | -1 | x | x | x | x | x | x
Cc1[nH]n(-c2ccccc2)c(=O)c1C=Nc1cnc2ccccc2c1 | x | 20 | 7 | 0 | 34* | 13 | 0
CCC(=O)N(C)C[C@H]1Oc2cc(-c3ccccc3C)ccc2S(=O)(=O)N([C@H](C)CO)C[C@H]1C | 2 | x | x | x | x | x | x
O=C(COc1ccc2ccc(=O)oc2c1)N1CCN(c2ccccc2)CC1 | 0 | 26 | -4 | 9 | 27* | 78* | 53*
C=CCn1c(SCC(=O)Nc2nncs2)nnc1-c1ccco1 | -1 | -1 | 5 | 4 | 75* | + | +
O=C(CCCOc1ccc(Cl)cc1Cl)Nc1ccc(O)cc1C(=O)O | 0 | 26 | -1 | -5 | 30* | + | +
CCCC(=O)Nc1ccc2c(c1)C(=O)N(C)C[C@H](OC)[C@H](C)CN(C(=O)c1cnccn1)[C@H](C)CO2 | 1 | x | x | x | x | x | x
CCC(=O)N[C@H]1CC[C@H](CC(=O)OC)O[C@@H]1CO | 0 | x | x | x | x | x | x
C=CCOc1ccc(/C=C/C(=O)Nc2ccc(C(=O)NC)cc2)cc1 | 1 | 23 | 17 | 0 | 45* | 44* | 37*
O=C(C[C@@H]1C[C@@H]2c3cc(NC(=O)Nc4ccc(C(F)(F)F)cc4)ccc3O[C@@H]2[C@@H](CO)O1)NCc1cc(F)ccc1F | -1 | x | x | x | x | x | x
CCCCCn1c(N)c(C#N)c2nc3ccccc3nc21 | 1 | 21 | 2 | 1 | 111* | -3 | -5
CCCn1c(N)c(C(=O)CSc2nc3ccccc3s2)c(=O)[nH]c1=O | 2 | -2 | 4 | 5 | 2 | x | x
CC(=O)c1ccc(OCC(O)Cn2nnc3ccccc32)cc1 (configuration not stated) | 2 | 14 | -1 | -3 | 0 | x | x
Cc1ccc(S(=O)(=O)Nc2ccc3c(c2)C(=O)N([C@H](C)CO)C[C@@H](C)[C@H](CN(C)S(C)(=O)=O)O3)cc1 | 1 | x | x | x | x | x | x
COc1ccc(NS(=O)(=O)c2ccc(Oc3cccc(C(=O)O)c3)cc2)cc1 | 0 | -5 | 1 | 4 | -2 | x | x
C=CCn1c2ccccc2c(=O)c2cc(C#Cc3cc(OC)cc(OC)c3)ccc21 | 1 | 31* | 1 | 0 | 56* | 10 | 7
C[C@H]1CN([C@@H](C)CO)C(=O)c2cccc(NC(=O)NC3CCCCC3)c2O[C@@H]1CN(C)C(=O)NC1CCCCC1 | 1 | x | x | x | x | x | x
O=C(C[C@H]1CC[C@@H](NC(=O)NC2CCCCC2)[C@@H](CO)O1)NCc1ccc(F)cc1 | 1 | x | x | x | x | x | x
Clc1ccc(-c2cn3ccccc3n2)cc1 | 2 | 6 | -13 | -3 | 22 | x | x
O=C(NNC(=O)C1C2C=CC(C2)C1C(=O)O)c1cc(Cl)ccc1O (configuration not stated) | -1 | 7 | -1 | 1 | 65* | 59* | 55*
CCc1ccc(NC(=O)NNC(=O)c2ccc3ccccc3c2O)cc1 | 1 | 18 | -5 | -2 | 36* | + | 190*
CCOC(=O)COc1c(OC)cc(Cl)cc1C1Nc2ccccc2C(=O)N1c1cccc(C)c1 (configuration not stated) | x | 1 | -1 | 5 | 17 | x | x
CC(Oc1ccc2c3c(c(=O)oc2c1)CCCC3)C(=O)NCC(O)c1ccccc1 (configuration not stated) | 0 | 19 | 2 | 8 | 50* | 165* | 117*
COc1ccc(OC)c(NC(=O)c2cc(S(=O)(=O)N(C)C)ccc2N2CCCC2)c1 | 1 | 6 | -8 | 7 | -2 | x | x
SMILES | TcdB inh | GDH-TPI counter-1 | PrPC TRFRET | Y pestis TopoI | Mtb FBA inh | Mtb FBA confirm | GDH-TPI counter-2
CCNC(=O)COC(=O)c1ccc(-c2nc3ccccc3s2)s1 | 2 | 21 | 6 | 6 | 59* | + | +
C[C@H]1CN([C@@H](C)CO)C(=O)Cc2cc(NS(=O)(=O)c3ccc(Cl)cc3)ccc2O[C@@H]1CN(C)Cc1ccc(C(F)(F)F)cc1 | 0 | x | x | x | x | x | x
Nc1nc2ccccc2cc1-c1cccs1 | 0 | 1 | -1 | -4 | 69* | 76* | 62*
CC(C)NC(=O)N(C)C[C@H]1OCCCC[C@@H](C)Oc2ccc(NC(=O)CCCN(C)C)cc2C(=O)N([C@@H](C)CO)C[C@H]1C | 0 | x | x | x | x | x | x
COc1ccc(/C=N\NC(=O)c2ccccc2F)cc1COc1ccc(F)cc1F | 0 | 10 | 6 | 36 | -2 | x | x
CCCc1cc(NCc2ccccn2)n2c(nc3ccccc32)c1C#N | -1 | 4 | -4 | 3 | 50* | 86* | 68*
O=C(N/N=C1\CCCc2ccccc21)c1ccccc1Cl | 0 | -5 | 5 | 5 | -1 | x | x
COc1cccc(C#Cc2cnc3c(c2)C(=O)N([C@H](C)CO)C[C@H](C)[C@H](CN(C)C(=O)C2CC2)O3)c1 | 0 | x | x | x | x | x | x
CCCNC(=O)C[C@H]1CC[C@@H]2[C@H](COC[C@H](O)CN2C(=O)Nc2cccc(Cl)c2)O1 | 1 | x | x | x | x | x | x
CCN(CC)C(=O)CN1C(=O)c2cccc3cccc(c23)C1=O | 2 | 6 | -55 | 3 | 38* | 130* | 88*
Cn1c(-c2cc3ccc(OC(=O)C(C)(C)C)cc3oc2=O)nc2ccccc21 | x | 33* | -5 | 8 | 59* | 3 | -3
C[C@]12c3[nH]c4cc(-c5ccco5)ccc4c3CCN1C(=O)[C@@H](CC(=O)NCCN1CCOCC1)C[C@@H]2C(=O)N1CCCCC1 | 2 | 13 | 0 | 32 | 35* | -3 | -5
C[C@H](NC(=O)C[C@@H]1C=C[C@H](NC(=O)C2CCOCC2)[C@@H](CO)O1)c1ccccc1 | 0 | x | x | x | x | x | x
COc1cccc(-n2c(-c3ccco3)nc3nc4ccccc4nc32)c1 | 0 | 10 | -4 | -10 | 7 | x | x
COc1ccc(CNC(=O)C[C@H]2C[C@@H]3c4cc(NC(=O)NC5CCCC5)ccc4O[C@@H]3[C@@H](CO)O2)cc1 | 0 | x | x | x | x | x | x
CCN(CC)CCN1C(=O)c2ccccc2NC1c1cc(OC)c(OC)c(OC)c1 (configuration not stated) | 1 | 9 | 2 | -8 | 107* | + | +
CCCOc1ccccc1-c1nc2c([nH]1)c(=O)[nH]c(=O)n2C | x | 28 | 0 | 22 | 59* | 66* | 44*
O=c1c2ccccc2c(/C=N/n2cnnc2)c(O)n1-c1ccccc1F | x | 16 | -1 | 1 | 33* | 3 | 2
C#CCOc1ccc2c3c(c(=O)oc2c1)CCCC3 | 1 | -2 | 2 | 2 | 46* | + | +
c1coc(CNc2ncnc3sc4c(c23)CCCCC4)c1 | x | -10 | 6 | 31 | 1 | x | x
CN(C)C=Nc1ccc2nc3c(cc2c1)[nH]c1ccccc13 | 8 | 18 | -37 | -38 | 51* | 172* | 144*
C#CCSc1nc(C)cc(C(=O)OCC)c1C#N | 1 | 0 | -5 | 2 | 3 | x | x
